Screens from PubChem.
nsP2pro primary: CHIKV nsP2 protease inhibition, primary qHTS | FRET peptide cleavage, nsP2pro, fluorescence 1 h | Potency, µM (doses to about 24.9 µM), without a hit: at the top dose activity change, negative = inhibition, actives largely listed as inhibitors | actives 1.1% (n = 31,000) | AID 1964107; note: nearly all actives have a fitted effect of over 60% in size
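Enzyme 150 nM, substrate 2.5 uM (both final); Tris-HCl 10 mM pH 8.0 + 0.01% Tween 20; cpd up to 25 uM, 7 pts; 15 min preinc., 1 h RT; fluorescence ex 525/em 598.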
CHIKV nsP2 cell: secondary cell-based test for CHIKV nsP2 protease inhibitors. shares compounds with nsP2pro primary. Potency, µM (series often up to 51.1 µM), inactives show at the highest dose activity change, negative = inhibition, actives largely listed as inhibitors. actives 10% (n = 450). cell-based CHIKV nsP2 protease reporter assay; note: nearly all actives have a fitted effect of over 70% in size
Target sequence (Q8JUX6 220-798 limits assumed): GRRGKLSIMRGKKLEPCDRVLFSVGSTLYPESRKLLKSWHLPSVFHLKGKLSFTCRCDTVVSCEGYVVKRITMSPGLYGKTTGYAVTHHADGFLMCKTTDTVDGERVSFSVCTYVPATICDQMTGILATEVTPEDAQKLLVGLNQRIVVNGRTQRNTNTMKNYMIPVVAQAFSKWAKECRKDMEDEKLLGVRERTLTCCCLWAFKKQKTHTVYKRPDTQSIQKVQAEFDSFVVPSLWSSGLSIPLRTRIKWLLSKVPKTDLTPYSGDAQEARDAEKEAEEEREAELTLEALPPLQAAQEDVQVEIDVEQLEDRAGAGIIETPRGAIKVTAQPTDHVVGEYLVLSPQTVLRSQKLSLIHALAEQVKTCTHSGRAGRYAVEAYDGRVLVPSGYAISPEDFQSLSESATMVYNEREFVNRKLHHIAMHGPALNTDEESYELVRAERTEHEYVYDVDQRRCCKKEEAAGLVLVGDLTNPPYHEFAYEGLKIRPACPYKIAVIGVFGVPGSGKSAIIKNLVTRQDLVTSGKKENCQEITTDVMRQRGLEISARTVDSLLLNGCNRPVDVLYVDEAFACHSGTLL
CHIKV NSP2 FL: selectivity test for CHIKV nsP2 protease inhibitors: full-length NSP2; shares compounds with nsP2pro primary; Full-length CHIKV NSP2 protease enzymatic counterscreen; Potency, µM (series often up to 50.7 µM), without a hit: at the top dose activity change, negative = inhibition, most hits filed as inhibitors; actives 39% (n = 410); note: nearly all actives have a fitted effect of over 65% in size
Furin counterscr: human furin inhibition, counterscreen for nsP2pro inhibitors; shares compounds with nsP2pro primary; Potency, µM (highest dose often 50.6 µM), inactives show at the top dose activity change, negative = inhibition, hits mostly inhibitors; Recombinant human furin enzymatic counterscreen, fluorogenic substrate; actives 6% (n = 410)
nsP2 NS23 pep: blocks CHIKV nsP2 protease cleavage of endogenous NS2/3 peptide; shares compounds with nsP2pro primary; Purified CHIKV nsP2 protease, endogenous NS2/3 peptide cleavage; Potency, µM (series often up to 51 µM), without a hit: top-dose activity change, negative = inhibition, usual class: inhibitors; actives 34% (n = 410); note: nearly all actives have a fitted effect of over 55% in size
Papain counter: selectivity counter-screen for CHIKV nsP2 protease inhibitors: papain; shares compounds with nsP2pro primary; purified papain protease activity, enzymatic inhibition; Potency, µM (series often up to 51 µM), for the others: at the top dose activity change, negative = inhibition, most hits filed as inhibitors; actives 5% (n = 410)
nsP2pro conf qHTS: confirmation of CHIKV nsP2 protease inhibitors; shares compounds with nsP2pro primary; actives 43% (n = 410); CHIKV nsP2 protease enzymatic activity, qHTS; Potency, µM (doses to about 25.5 µM), without a hit: at the top dose activity change, negative = inhibition, usual class: inhibitors; note: nearly all actives have a fitted effect of over 75% in size
HCV NS3 4A cs: inhibits HCV NS3/4A protease in an nsP2pro selectivity counterscreen; shares compounds with nsP2pro primary; Potency, µM (doses to about 50.9 µM), usual class: inhibitors; HCV NS3/4A protease biochemical counterscreen; actives 20% (n = 410); note: nearly all actives have a fitted effect of over 55% in size
Starred values were filed as active, the others as inactive; i = inactive; ? = inconclusive; ! = repeats disagree; [ ] = remark or other dose. This is one part of a sample in which hits are shown more often than they occur. Calls come from the whole dose curve. % is set by controls: 0 for no effect and ±100 for the full control effect; potency is the fitted concentration of half-maximal effect.

SMILES | nsP2pro primary | others
Cc1cc(C)nc(NC(=S)N2CCN(c3ccc(N4CCCC4)nn3)CC2)c1 | -5%
CCCCCCCCn1cc(CC(N)=O)c2cc(-c3cccc(C)c3)ccc21 | 8%
Nc1ncnc2c1ncn2[C@@H]1O[C@H](CN[S+](=O)([O-])NC(=O)c2cccc(-c3noc(-c4ccccc4F)n3)c2)[C@@H](O)[C@H]1O | i
CCCS(=O)(=O)Nc1ccc(=O)n2c1[C@@H]1C[C@@H](CN(C(=O)c3ccc(F)cc3)C1)C2 | -1%[39.2 µM]
Cc1cc(C[C@@H]2COC[C@@H]2NC(=O)c2ccc(Oc3ccccc3)o2)on1 | -32%
CC(=O)c1cc([N+](=O)[O-])c(Sc2ccc(F)cc2F)s1 | -21%
CCOC(=O)c1cccc(NC(=O)CCSCCc2ccccn2)c1 | -14%
C=CC(=O)Nc1cc(-n2c(=O)ccc3cnc4ccc(-c5ccc(NS(C)(=O)=O)cc5)cc4c32)ccc1C | 245%
Cc1ccoc1C(=O)N1CCc2c(nc(-c3cccnc3)nc2N(C)C)C1 | 0%
O=C1Nc2ccccc2/C1=C\c1ccc(O)c(F)c1 | i
CNc1oc(-c2cccc(-c3ccccc3)c2)nc1C#N | 4%
Cc1ccc(CNc2ncnc3ccc(-c4ccoc4)cc23)o1 | i
CC[C@H](C)/C=C(C)/C=C/C1=CC2=CC(=O)[C@]3(C)OC(=O)[C@@H](C(C)=O)[C@@H]3C2=CO1 | ? | CHIKV nsP2 cell=2%[33.5 µM];CHIKV NSP2 FL=?;Furin counterscr=-22%[33.5 µM];nsP2 NS23 pep=?;Papain counter=41%[33.5 µM];nsP2pro conf qHTS=?;HCV NS3 4A cs=i
CC(=O)Oc1cc2c(s1)CCN(C(C(=O)C1CC1)c1ccccc1F)C2 (stereo unspecified) | ? | CHIKV nsP2 cell=2%;CHIKV NSP2 FL=?;Furin counterscr=-10%;nsP2 NS23 pep=?;Papain counter=?;nsP2pro conf qHTS=?;HCV NS3 4A cs=i
Cc1cc(-c2nnc3n2CCCCC3)c(C)n1-c1ccncc1 | -17%
COc1ccccc1C(=O)NCC(c1cccnc1)N1CCc2ccccc2C1 (stereo unspecified) | -17%
CCOC(=O)c1cnc2ccc(OCC)cc2c1N1CCN(c2ccccc2F)CC1 | -11%
C[C@H]1[C@H](OC(=O)CCC(=O)O)O[C@@H]2O[C@@]3(C)CC[C@H]4[C@H](C)CC[C@@H]1[C@@]24OO3 | -10%
Cc1ccc(-n2nc(C)c([C@@H]3C=C[C@@H](NC(=O)NC(C)C)C3)c2C)cc1Cl | -5%[39.2 µM]
Cc1cc(C(=O)CN2CCCC2)c(C)n1-c1ccc(F)cc1 | 5.6µM*! | CHIKV nsP2 cell=-13%;CHIKV NSP2 FL=14%;Furin counterscr=-7%;nsP2 NS23 pep=-14%;Papain counter=-19%;nsP2pro conf qHTS=-1%;HCV NS3 4A cs=i
CC(=O)NCc1nnc2n1C(C(=O)NC1CCCCCC1)CC2 (stereo unspecified) | -22%[39.2 µM]
FC(F)(F)c1ccccc1-c1nc(NCc2cccc3ccccc23)c2ccccc2n1 | -3%
O=C(NCc1nnc2n1C(C(=O)N1CCCC1)CC2)Nc1cccnc1 (stereo unspecified) | -20%
CCOC(=O)c1csc(NC(=O)c2ccncc2NS(=O)(=O)c2ccc(C)cc2)n1 | i
CN1CCN(C2=Nc3ccccc3Cc3ccccc32)CC1 | -1%
SMILES | nsP2pro primary | others
CCC(C)C(N)C1=NC(C(=O)N[C@@H](CC(C)C)C(=O)N[C@H](CCC(=O)O)C(=O)N[C@H](C(=O)N[C@H]2CCCCNC(=O)[C@H](CC(N)=O)NC(=O)[C@@H](CC(=O)O)NC(=O)[C@H](Cc3cnc[nH]3)NC(=O)[C@@H](Cc3ccccc3)NC(=O)[C@H]([C@@H](C)CC)NC(=O)[C@@H](CCCN)NC2=O)[C@@H](C)CC)CS1 (stereo partly specified) | 0.22µM*! | CHIKV nsP2 cell=12%[17.6 µM];CHIKV NSP2 FL=0.14µM*;Furin counterscr=8µM*;nsP2 NS23 pep=1.1µM*;Papain counter=3.2µM*;nsP2pro conf qHTS=0.22µM*;HCV NS3 4A cs=8µM*
COCC(=O)N[C@H]1C[C@H]2C(=O)NC[C@@H](CCC(=O)N3CCN(c4ccccn4)CC3)N2C1 | -3%
CCOC(=O)c1ccc(O)c2ncc(-c3ccc(C(=N)N)cc3)cc12 | i
NCCCC[C@H](NC(=O)[C@@H]1CCCN1C(=O)[C@@H]1CSSC[C@H](N)C(=O)N[C@@H](Cc2ccccc2)C(=O)N[C@@H](Cc2ccccc2)C(=O)N[C@@H](CCC(N)=O)C(=O)N[C@@H](CC(N)=O)C(=O)N1)C(=O)NCC(N)=O | -12%
CC(C)n1cnnc1CC1CCN(S(=O)(=O)Cc2ccccc2)C1 (stereo unspecified) | -1%
O=C(/C=C/c1ccco1)Nc1ccc(F)cc1 | 6.3µM* | CHIKV nsP2 cell=-20%
COC(=O)C[C@@H]1C(C(=O)O)=CO[C@@H](O[C@@H]2O[C@H](CO)[C@@H](O)[C@H](O)[C@H]2O)/C1=C\COC(=O)/C=C/c1ccc(O)c(OC)c1 | -2%[10 µM]
Fc1ccccc1C1=NC(c2ccc(C(F)(F)F)cc2)=Nc2ccccc2N1 | -25%
COC(O)(CC(C)C)C1Oc2cc(C)[nH]c(=O)c2O1 (stereo unspecified) | 8.8µM* | CHIKV nsP2 cell=11%;CHIKV NSP2 FL=-6%;Furin counterscr=-4%;nsP2 NS23 pep=1%;Papain counter=-3%;nsP2pro conf qHTS=-23%;HCV NS3 4A cs=i
O=C(CCC[C@@H]1[C@H]2CCCN3CCC[C@@H](CN1C(=O)c1ccccc1F)[C@@H]23)N1CCOCC1 | -2%
Cc1ccc(S(=O)(=O)Nc2cnccc2C(=O)Nc2ccc(C#N)cc2)cc1 | i
O=C(N1CCOCC1)N1CCN(c2ccc(Cl)cc2)CC1 | -1%
Oc1ccc(CNc2ccccc2F)c2cccnc12 | 3.1µM* | CHIKV nsP2 cell=52%;CHIKV NSP2 FL=15µM*;Furin counterscr=-16%;nsP2 NS23 pep=11µM*;Papain counter=-22%;nsP2pro conf qHTS=1.9µM*;HCV NS3 4A cs=i
